# According to PubChem BioAssay (Tox21):
# “And” between values parts separate entries of the source, which are not always exact repeats. Identical values can stand only once. Inconclusive results are not listed. Entries that show only a call come without a potency. The source holds several records for some structures; these can differ, active in one and inactive in another. The source made the active and inactive calls. Unless noted, calls come from the whole dose curve; as a rule, active = well fitted curve in the direction sought with a large enough effect in the repeat runs; inconclusive = weak or mixed curves; inactive = no such curve, though single readings can be large; an effect the other way counts as inactive or inconclusive.
# Columns and labels:
# [1] = qHTS assay to identify small molecule antagonists of the progesterone receptor (PR) signaling pathway - cell viability counter screen (AID 1346798); note: nearly all actives have a fitted effect of over 50% in size; note: potency is the fitted concentration of half-maximal effect; for activity change, negative = cytotoxicity: series mostly up to about 92 µM
# How it was run: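 PR-UAS-bla HEK293T cells in medium with 2% charcoal-stripped FBS were treated with compounds plus R5020 for 16 hr at 37C. Cell viability was then read by CellTiter-Glo luminescence after 30 min at room temperature in the same wells.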
# [2] = qHTS assay to identify small molecule agonists of the progesterone receptor (PR) signaling pathway - cell viability counter screen (AID 1346799; calls by dose curve; note: nearly all actives have a fitted effect of over 45% in size; note: potency is the fitted concentration of half-maximal effect)
# How it was run: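 PR-UAS-bla HEK293T cells, 3,000 per well in medium with 2% charcoal-stripped FBS, were preincubated 6 hr at 37C, then exposed to compounds for 16 hr; viability was read as CellTiter-Glo luminescence after 30 min at room temperature.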
# [3] = qHTS assay to identify small molecule antagonists of the TGF-beta/Smad signaling pathway - cell viability counter screen (AID 1346824); note: nearly all actives have a fitted effect of over 50% in size; note: potency is the fitted concentration of half-maximal effect
# How it was run: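 SBE-bla HEK 293T cells were plated overnight at 37 C, then given compounds in DMSO plus TGF-beta1 (added as 0.25 ng/mL solution) for 5 hr. After the bla read, CellTiter-Glo was added to the same wells and luminescence read after 30 min at room temperature.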
# [4] = qHTS assay to identify small molecule agonists of the TGF-beta/Smad signaling pathway - cell viability counter screen (AID 1346829); note: nearly all actives have a fitted effect of over 45% in size; note: potency is the fitted concentration of half-maximal effect; for activity change, negative = cytotoxicity: top concentration of the series differs between compounds
# How it was run: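 Same-well cytotoxicity: CellTiter-Glo added after the 2 hr room-temperature beta-lactamase substrate step, luminescence measured 30 min later; cells had 5 hr of compound at 37 C.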
# [5] = qHTS assay to identify small molecule agonists of the TGF-beta/Smad signaling pathway (AID 1346859; active = well fitted activation curve with a large enough effect in the signal ratio in the repeat runs, not every such curve was filed as active; the % refers to the signal ratio; note: series mostly up to about 77 µM)
# How it was run: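 HEK 293T cells stably carrying a beta-lactamase reporter driven by the Smad binding element were seeded overnight, exposed to DMSO-dissolved compounds for 5 hr at 37 C, 5% CO2, then loaded with FRET substrate for 2 hr at room temperature.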
# [6] = biological target: Thyrotropin-releasing hormone receptor (Homo sapiens) (UniProt P34981); assay: qHTS assay to identify small molecule antagonists of the thyrotropin-releasing hormone receptor (TRHR) signaling pathway (AID 1346877; active = well fitted inhibition curve with a large enough effect in the repeat runs, not every such curve was filed as active; note: potency is the fitted concentration of half-maximal effect; for activity, negative = inhibition: series mostly up to about 51 µM)
# How it was run: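 Antagonism is measured as suppression of the calcium response to 1 nM TRH in TRHR-HEK293 cells that have been dye-loaded for 2 h at 37 °C after overnight plating. Each compound is tested at 15 concentrations in triplicate.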
# [7] = biological target: Thyrotropin-releasing hormone receptor (Homo sapiens) (UniProt P34981); assay: qHTS assay to identify small molecule agonists of the thyrotropin-releasing hormone receptor (TRHR) signaling pathway (AID 1346891; calls by dose curve; note: series mostly up to about 58 µM)
# How it was run: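 TRHR-expressing HEK293 cells were plated 18 h at 37 °C/5% CO2, loaded with calcium dye 2 h at 37 °C, then given compound in DMSO; fluorescence was read kinetically for 3 min at 1 s intervals.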
# [8] = Human pregnane X receptor (PXR) small molecule agonists, qHTS cell viability counter screen (AID 1346977); note: nearly all actives have a fitted effect of over 50% in size; note: potency is the fitted concentration of half-maximal effect
# How it was run: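 PXR-Luc HepG2 cells in medium with 5% charcoal-stripped FBS were pre-incubated 5hr, then exposed to compounds for 24hr at 37C. Viability was read in the same wells by CellTiter-Fluor fluorescence, reagent added after 23hr with a 1hr incubation.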
# [9] = Caspase-3/7 induction in HepG2 cells by small molecules, qHTS assay (AID 1346978); note: nearly all actives have a fitted effect of over 15% in size; note: potency is the fitted concentration of half-maximal effect
# How it was run: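 Wild-type HepG2 cells (2,000/well) were settled 5 h at 37 C, 5% CO2, then exposed to compounds in DMSO for 17 h. Caspase-3/7 activity was read by luminescence 30 min after adding Caspase-Glo 3/7 reagent at room temperature.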
# [10] = biological target: Progesterone receptor (Homo sapiens) (UniProt P06401); assay: qHTS assay to identify small molecule antagonists of the progesterone receptor (PR) signaling pathway (AID 1346795; active = well fitted inhibition curve with a large enough effect in the signal ratio in the repeat runs, not every such curve was filed as active; the % refers to the signal ratio; note: potency is the fitted concentration of half-maximal effect)
# How it was run: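 PR-UAS-bla HEK293T cells carrying a UAS-driven beta-lactamase reporter were plated in medium with 2% charcoal-stripped FBS and rested 6 hr at 37C. Compounds were added with 1 nM R5020 (final) for 16 hr, then FRET substrate loaded 2 hr at room temperature.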
# Sequence of Progesterone receptor (Homo sapiens) (P06401 whole entry, looked up): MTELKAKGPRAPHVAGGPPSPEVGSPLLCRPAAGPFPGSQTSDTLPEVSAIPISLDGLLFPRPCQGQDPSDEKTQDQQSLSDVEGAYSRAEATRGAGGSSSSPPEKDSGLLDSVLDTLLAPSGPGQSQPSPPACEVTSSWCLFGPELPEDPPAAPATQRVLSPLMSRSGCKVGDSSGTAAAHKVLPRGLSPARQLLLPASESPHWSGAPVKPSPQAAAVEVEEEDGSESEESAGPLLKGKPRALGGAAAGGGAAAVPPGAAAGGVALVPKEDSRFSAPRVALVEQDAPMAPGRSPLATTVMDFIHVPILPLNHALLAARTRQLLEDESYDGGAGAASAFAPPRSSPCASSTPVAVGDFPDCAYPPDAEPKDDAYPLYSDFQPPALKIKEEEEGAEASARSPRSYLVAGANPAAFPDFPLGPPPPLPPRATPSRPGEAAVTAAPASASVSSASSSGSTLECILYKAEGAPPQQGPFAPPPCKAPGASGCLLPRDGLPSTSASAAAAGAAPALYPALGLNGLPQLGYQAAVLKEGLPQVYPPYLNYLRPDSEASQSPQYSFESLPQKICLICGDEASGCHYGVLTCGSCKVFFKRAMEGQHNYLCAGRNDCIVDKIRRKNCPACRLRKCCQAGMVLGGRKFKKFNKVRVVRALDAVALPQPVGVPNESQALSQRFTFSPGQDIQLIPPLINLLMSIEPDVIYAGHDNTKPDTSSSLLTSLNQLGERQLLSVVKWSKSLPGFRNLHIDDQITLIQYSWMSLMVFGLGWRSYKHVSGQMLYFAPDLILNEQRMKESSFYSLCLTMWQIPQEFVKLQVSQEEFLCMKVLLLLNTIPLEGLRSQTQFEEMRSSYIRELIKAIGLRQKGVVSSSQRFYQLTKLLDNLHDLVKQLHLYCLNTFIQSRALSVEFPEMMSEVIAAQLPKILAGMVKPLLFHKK
# Sequence of Thyrotropin-releasing hormone receptor (Homo sapiens) (P34981 whole entry, looked up): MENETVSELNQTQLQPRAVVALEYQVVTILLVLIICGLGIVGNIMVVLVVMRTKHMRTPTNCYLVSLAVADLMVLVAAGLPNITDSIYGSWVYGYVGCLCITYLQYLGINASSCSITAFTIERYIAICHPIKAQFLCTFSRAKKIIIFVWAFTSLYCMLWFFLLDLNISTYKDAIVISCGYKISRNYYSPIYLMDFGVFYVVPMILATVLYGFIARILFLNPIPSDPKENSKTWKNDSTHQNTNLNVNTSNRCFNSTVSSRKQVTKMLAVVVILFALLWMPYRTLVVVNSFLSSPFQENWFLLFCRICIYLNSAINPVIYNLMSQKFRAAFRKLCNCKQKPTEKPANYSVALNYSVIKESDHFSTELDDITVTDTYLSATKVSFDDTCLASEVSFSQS
smiles,measurement,setting,value
CCCNCCC,Potency,[1],inactive
same,Potency,[2],inactive
same,Potency,[3],inactive
same,Potency,[4],inactive
same,Potency,[5],inactive
same,Potency,[6],inactive
same,outcome,[7],inactive
same,Potency,[8],inactive
same,Potency,[9],inactive
Cc1cc(C)c(/C=C2\C(=O)Nc3ccccc32)[nH]1,Potency,[1],inactive
same,Potency,[2],inactive
same,Potency,[3],inactive
same,Potency,[4],inactive
same,Potency,[5],inactive
same,Potency,[6],inactive
same,Potency,[9],inactive
O=c1c(O)c(-c2ccc(O)cc2O)oc2cc(O)cc(O)c12,Potency,[1],inactive
same,Potency,[2],inactive
same,Potency,[3],inactive
same,Potency,[4],inactive
same,Potency,[6],inactive
same,outcome,[7],inactive
same,Potency,[9],inactive
COc1ccc2c(c1)c(CC(=O)OC/C=C(\C)CC/C=C(\C)CCC=C(C)C)c(C)n2C(=O)c1ccc(Cl)cc1,Potency,[1],inactive
same,Potency,[2],inactive
same,Potency,[4],inactive
same,Potency,[5],inactive
same,Potency,[6],inactive
same,outcome,[7],inactive
same,Potency,[8],inactive
same,Potency,[9],inactive
O=C1CCCCCCCCCCCCCCCO1,Potency,[1],inactive
same,Potency,[2],inactive
same,Potency,[3],inactive
same,Potency,[4],inactive
same,Potency,[5],inactive
same,outcome,[7],inactive
same,Potency,[8],inactive
O=S(=O)(O)c1ccc(N=Nc2c(O)ccc3ccccc23)cc1,Potency,[1],8.63 µM (active)
same,Potency,[2],7.7 µM (active)
same,Potency,[3],inactive
same,Potency,[4],inactive
same,Potency,[5],inactive
same,Potency,[6],inactive
same,outcome,[7],inactive
same,Potency,[8],27.3 µM (active)
same,Potency,[9],inactive
O=C(c1ccc(O)c(O)c1)c1ccc(O)cc1O,Potency,[10],15.3 µM (active)
same,Potency,[4],inactive
same,Potency,[8],50.1 µM (active)
CCCCCCCCCCCCOCCOCCOCCOCCOCCOCCOCCOCCOCCO,Potency,[10],23.7 µM (active)
same,Potency,[4],inactive
same,Potency,[5],inactive
same,Potency,[6],inactive
same,outcome,[7],inactive
same,Potency,[8],11.9 µM (active)
COc1cc(S(=O)(=O)O)c(C)cc1N=Nc1c(O)ccc2cc(S(=O)(=O)O)ccc12,Potency,[1],inactive
same,Potency,[2],inactive
same,Potency,[3],inactive
same,Potency,[4],inactive
same,Potency,[5],inactive
same,Potency,[6],inactive
same,outcome,[7],inactive
same,Potency,[8],15.4 µM (active)
CC(C)(C)CC(C)(C)c1ccc(Nc2ccc(C(C)(C)CC(C)(C)C)cc2)cc1,"activity change, negative = cytotoxicity",[1],-7.66% [at 8.39 µM] (inactive)
same,"activity change, negative = cytotoxicity",[2],8.24% [at 8.39 µM] (inactive)
same,"viability change, negative = cytotoxic",[3],15.5% [at 6.97 µM] (inactive)
same,"activity change, negative = cytotoxicity",[4],1.44% [at 6.97 µM] (inactive)
same,"activity, negative = inhibition",[6],-2.04% [at 4.65 µM] (inactive)
same,activation,[7],-0.0029% [at 5.23 µM] (inactive)
same,"activity change, negative = cytotoxicity",[8],1.07% [at 8.39 µM] (inactive)
same,caspase activation,[9],1.74% [at 8.39 µM] (inactive)
CCCCCCCCCCCCOC(=O)c1ccc(O)cc1,Potency,[1],inactive
same,Potency,[3],inactive
same,Potency,[4],inactive
same,Potency,[5],inactive
same,Potency,[6],inactive
same,outcome,[7],inactive
same,Potency,[8],inactive
same,Potency,[9],54.9 µM (active)
CCCCCCCCCCCCCCCC[N+](C)(C)CC,Potency,[1],68.8 µM (active)
same,Potency,[2],68.8 µM (active)
same,Potency,[3],43.8 µM (active)
same,Potency,[4],55.1 µM (active) and 26.8 µM (active)
same,Potency,[6],30.2 µM (active) and inactive
same,outcome,[7],inactive
same,Potency,[8],54.6 µM (active)
same,Potency,[9],inactive
O=c1[nH]c2ccccc2n1CCCN1CCN(C(c2ccccc2)c2ccccc2)CC1,Potency,[10],29.8 µM (active)
same,Potency,[3],inactive
same,Potency,[4],inactive
same,Potency,[8],33.5 µM (active)
Cl[Si](Cl)(c1ccccc1)c1ccccc1,Potency,[1],inactive
same,Potency,[2],inactive
same,Potency,[3],inactive
same,Potency,[4],inactive
same,Potency,[5],inactive
same,outcome,[7],inactive
same,Potency,[8],inactive
O=C1NC(=O)[C@@H]2CC=CC[C@H]12,Potency,[1],15.4 µM (active)
same,Potency,[2],8.63 µM (active)
same,Potency,[3],inactive
same,Potency,[4],inactive
same,Potency,[5],inactive
same,Potency,[6],inactive
same,outcome,[7],inactive
same,Potency,[8],inactive
same,Potency,[9],inactive
CC(=O)Oc1cc2c(s1)CCN(C(C(=O)C1CC1)c1ccccc1F)C2 (stereo unspecified),Potency,[1],inactive
same,Potency,[2],inactive
same,Potency,[3],inactive
same,Potency,[4],inactive
same,Potency,[5],inactive
same,Potency,[6],inactive
same,outcome,[7],inactive
same,Potency,[8],inactive
same,Potency,[9],inactive
CC[N+](CC)(CC)CCOc1ccc(/C=C/c2ccccc2)cc1,Potency,[1],inactive
same,Potency,[3],inactive
same,Potency,[4],inactive
same,Potency,[5],inactive
same,outcome,[7],inactive
same,Potency,[8],inactive
same,Potency,[9],inactive
c1ccc(SSc2ccccc2)cc1,Potency,[1],inactive
same,Potency,[2],inactive
same,Potency,[4],inactive
same,Potency,[6],inactive
same,outcome,[7],inactive
same,Potency,[8],inactive
O=[N+]([O-])c1ccc(O)cc1C(F)(F)F,Potency,[1],inactive
same,Potency,[3],inactive
same,Potency,[4],inactive
same,Potency,[5],inactive
same,Potency,[6],inactive
same,outcome,[7],inactive
same,Potency,[8],48.6 µM (active)
same,Potency,[9],inactive
Cc1cc(C(C)(C)C)c(O)c(C)c1Cn1c(=O)n(Cc2c(C)cc(C(C)(C)C)c(O)c2C)c(=O)n(Cc2c(C)cc(C(C)(C)C)c(O)c2C)c1=O,Potency,[1],inactive
same,Potency,[2],inactive
same,Potency,[4],inactive
same,Potency,[5],inactive
same,outcome,[7],inactive
same,Potency,[8],inactive
same,Potency,[9],inactive
Clc1nnc(Cl)c2ccccc12,Potency,[1],inactive
same,Potency,[2],inactive
same,Potency,[4],inactive
same,Potency,[5],inactive
same,Potency,[6],inactive
same,Potency,[8],inactive
same,Potency,[9],inactive
CCCC(=O)OCOC(=O)C1=C(C)NC(C)=C(C(=O)OC)C1c1cccc(Cl)c1Cl (stereo unspecified),Potency,[1],inactive
same,Potency,[2],inactive
same,Potency,[3],inactive
same,Potency,[4],inactive
same,Potency,[5],inactive
same,Potency,[8],inactive
same,Potency,[9],inactive
C=C(CC)C(=O)c1ccc(OCC(=O)O)c(Cl)c1Cl,Potency,[1],inactive
same,Potency,[2],inactive
same,Potency,[3],inactive
same,Potency,[4],inactive
same,Potency,[6],inactive
same,outcome,[7],inactive
same,Potency,[8],43 µM (active)
same,Potency,[9],inactive
FC(F)(F)c1cccc(Cl)c1,Potency,[2],inactive
same,Potency,[4],inactive
same,Potency,[5],inactive
same,Potency,[8],inactive
